According to PubChem BioAssay (EPA / NIEHS):
Records with an inconclusive call do not appear. Active and inactive are the calls of the source. How the source made its calls, unless noted: active means hit-call score of the fitted dose curve at least 0.9, where 1 is the maximum; inactive means score below 0.9.

Tests used:
[1] = target: human RAR-related Orphan Receptor gamma (RORg), RORC (gene 6097) (UniProt P51449); test: ATG_RORg_TRANS: Attagene TRANS-FACTORIAL HepG2 Assay for human RAR-related Orphan Receptor gamma (RORg) (AID 2283011; active means hit-call score of the fitted dose curve at least 0.9, where 1 is the maximum;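 on AC50: potency for induction of reporter transcripts above DMSO so activators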)
Procedure, shortened: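 Chimeric RORg-Gal4 transactivation in transfected HepG2; 24 h exposure; RT-PCR/capillary electrophoresis readout of reporter mRNA, DMSO baseline.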

[2] = target: Retinoic acid receptor RXR-alpha (Homo sapiens) (UniProt P19793); test: ATG_RXRa_TRANS: Attagene TRANS-FACTORIAL HepG2 Assay for human Retinoid X Receptor alpha (RXRa) (AID 2283012; active means hit-call score of the fitted dose curve at least 0.9, where 1 is the maximum)
Procedure, shortened: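 TRANS format reporting activity of exogenous RXRa-Gal4 chimera in transiently transfected HepG2, 24 h exposure. Reporter transcripts quantified by RT-PCR with capillary electrophoresis, with gain of signal scored relative to DMSO.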

[3] = target: human Retinoid X Receptor beta (RXRb), RXRB (gene 6257) (UniProt P28702); test: ATG_RXRb_TRANS: Attagene TRANS-FACTORIAL HepG2 Assay for human Retinoid X Receptor beta (RXRb) (AID 2283013; active means hit-call score of the fitted dose curve at least 0.9, where 1 is the maximum)
Procedure, shortened: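 Readout is reporter transcript induction after 24 h dosing. It is measured by RT-PCR of total RNA followed by fluorescent capillary electrophoresis. HepG2 liver cells carry transfected multiple reporter units driven by an exogenous RXRb-Gal4 fusion; activity is relative to DMSO.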

[4] = read-out: E-selectin (Homo sapiens) (UniProt P16581); test: BSK_3C_Eselectin: BioMAP Diversity Plus: 3C Assay for Eselectin Biomarker Activity (AID 2283015); settings: primary human endothelial cells (HUVEC); actives raise or lower the signal;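 on outcome: cell surface E-selectin protein quantified by ELISA 24 h after dosing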
Procedure, shortened: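 Endpoint derived by bidirectional fitting against DMSO vehicle; signal is ELISA-detected E-selectin from primary HUVEC at 24 h post-dosing, with parallel SRB staining (0.1% SRB, 560 nm) flagging cytotoxicity.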

[5] = read-out: Interleukin-1 alpha (IL1a), IL1A (gene 3552); test: BSK_BE3C_IL1a: BioMAP Diversity Plus: BE3C Assay for Interleukin-1 alpha (IL1a) Biomarker Activity (AID 2283016); settings: primary human bronchial epithelial cells; actives raise or lower the signal
Procedure, shortened: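 IL-1a measured by ELISA after 24 h treatment of human primary bronchial epithelial cells, with gain or loss of signal fitted versus DMSO. Parallel cultures stained with SRB gauge overt cytotoxicity.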

[6] = read-out: Monocyte Chemoattractant Protein-1 (MCP1), CCL2 (gene 6347); test: BSK_3C_MCP1: BioMAP Diversity Plus: 3C Assay for Monocyte Chemoattractant Protein-1 (MCP1) Biomarker Activity (AID 2283017); settings: primary human endothelial cells (HUVEC); actives raise or lower the signal
Procedure, shortened: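 Using human vascular primary endothelium, researchers measured MCP-1 by ELISA 24 h after treatment, with DMSO serving as negative control for bidirectional fitting.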

[7] = read-out: Human Leukocyte Antigen - DR isotype (HLADR), HLA-DRA (gene 3122); test: BSK_3C_HLADR: BioMAP Diversity Plus: 3C Assay for Human Leukocyte Antigen - DR isotype (HLADR) Biomarker Activity (AID 2283019); settings: primary human endothelial cells (HUVEC); actives raise or lower the signal;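 on outcome: ELISA of cell-surface HLA-DR on HUVEC 24 h after dosing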
Procedure, shortened: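 Compound added to primary HUVEC cultures, 24 h incubation, then HLA-DR determined by ELISA; endpoint derived by bidirectional fitting relative to DMSO negative control.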

[8] = read-out: Interleukin-8 (IL8), CXCL8 (gene 3576); test: BSK_3C_IL8: BioMAP Diversity Plus: 3C Assay for Interleukin-8 (IL8) Biomarker Activity (AID 2283020); settings: primary human endothelial cells (HUVEC); actives raise or lower the signal
Procedure, shortened: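 IL-8 was measured by ELISA in HUVEC cultures 24 h after chemical dosing, with gain or loss of signal fitted relative to DMSO. Parallel SRB total-protein staining tracked overt cytotoxicity.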

[9] = read-out: Monokine induced gamma interferon (MIG), CXCL9 (gene 4283); test: BSK_3C_MIG: BioMAP Diversity Plus: 3C Assay for Monokine induced gamma interferon (MIG) Biomarker Activity (AID 2283021); settings: primary human endothelial cells (HUVEC); actives raise or lower the signal;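 on AC50: MIG protein level measured by immunoassay in the treated endothelial cultures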
Procedure, shortened: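 ELISA measurement of MIG in human umbilical vein endothelial cells 24 h after treatment. Cytotoxicity tracked by SRB staining in parallel cultures; gain or loss of signal fitted relative to DMSO.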

[10] = target: human Vitamin D Receptor (VDR), VDR (gene 7421) (UniProt P11473); test: ATG_VDR_TRANS: Attagene TRANS-FACTORIAL HepG2 Assay for human Vitamin D Receptor (VDR) (AID 2283022; active means hit-call score of the fitted dose curve at least 0.9, where 1 is the maximum)
Procedure, shortened: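 Multiplexed TRANS reporter in HepG2; 24 h treatment; reporter mRNA by RT-PCR plus capillary electrophoresis; upregulation scored relative to DMSO.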

[11] = BSK_3C_SRB: Viability Assessment in the BioMAP Diversity Plus: 3C Assay (AID 2283023); settings: primary human endothelial cells (HUVEC);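 further: cells read 24 h after compound dosing; fitted both ways against DMSO so a hit may be signal rise or drop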
Procedure, shortened: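 Overt cytotoxicity is gauged in parallel confluent HUVEC cultures by SRB total-protein staining at the time of biomarker measurement, 24 h after dosing. Gain or loss of signal is fitted versus DMSO.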

[12] = read-out: Matrix Metallopeptidase 1 (MMP1), MMP1 (gene 4312); test: BSK_BE3C_MMP1: BioMAP Diversity Plus: BE3C Assay for Matrix Metallopeptidase 1 (MMP1) Biomarker Activity (AID 2283024); settings: primary human bronchial epithelial cells; actives raise or lower the signal
Procedure, shortened: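 ELISA measurement of MMP-1 after 24 h compound exposure of primary human bronchial epithelial cells. Changes in either direction fitted relative to DMSO; parallel SRB staining checked overt cytotoxicity.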

[13] = BSK_3C_Vis: BioMAP Diversity Plus: 3C Assay for Morphology Visualization (AID 2283025); settings: primary human endothelial cells (HUVEC);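 further: fitted both ways so gain or loss versus DMSO counts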;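 on AC50: light microscopy image of cell morphology used as background control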
Procedure, shortened: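 Light-microscopy visualization of HUVEC cultures at 24 h post-treatment, with DMSO as baseline for bidirectional fitting.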

[14] = read-out: Pselectin, SELP (gene 6403); test: BSK_4H_Pselectin: BioMAP Diversity Plus: 4H Assay for Pselectin Biomarker Activity (AID 2283026); settings: primary human endothelial cells (HUVEC); actives raise or lower the signal
Procedure, shortened: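 ELISA of surface P-selectin on HUVEC, 24 h after dosing, with parallel SRB staining (0.1% after 10% TCA fixation, 560 nm) for overt cytotoxicity. Activity fitted in both directions relative to DMSO.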

[15] = BSK_4H_SRB: Viability Assessment in the BioMAP Diversity Plus: 4H Assay (AID 2283027); settings: primary human endothelial cells (HUVEC);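 further: cells exposed to compound for 24 h before staining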;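 on AC50: curves fitted both ways versus DMSO so AC50 may be loss or gain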
Procedure, shortened: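 HUVEC, 24 h post-dose; 10% TCA fix, 0.1% SRB stain, A560 nm. Total protein = overt cytotoxicity, parallel to biomarker read. Bidirectional fit vs DMSO baseline.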

[16] = BSK_BE3C_SRB: Viability Assessment in the BioMAP Diversity Plus: BE3C Assay (AID 2283028); settings: primary human bronchial epithelial cells;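 on AC50: fitted both ways so AC50 may mark signal gain or loss versus DMSO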
Procedure, shortened: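 SRB total-protein staining (0.1%, after TCA fixation) of chemically dosed human bronchial epithelial primary cells at 24 h; DMSO serves as the negative control for bidirectional curve fitting.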

[17] = read-out: Thrombomodulin, THBD (gene 7056); test: BSK_3C_Thrombomodulin: BioMAP Diversity Plus: 3C Assay for Thrombomodulin Biomarker Activity (AID 2283029); settings: primary human endothelial cells (HUVEC); actives raise or lower the signal
Procedure, shortened: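 ELISA measurement of thrombomodulin on HUVEC surface 24 h after chemical dosing; activity fitted in both directions relative to DMSO vehicle.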

[18] = read-out: Urokinase-type plasminogen activator receptor (uPAR), PLAUR (gene 5329); test: BSK_4H_uPAR: BioMAP Diversity Plus: 4H Assay for Urokinase-type plasminogen activator receptor (uPAR) Biomarker Activity (AID 2283030); settings: primary human endothelial cells (HUVEC); actives raise or lower the signal
Procedure, shortened: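 Endpoint derived via bidirectional curve fitting against DMSO baseline; readout was ELISA detection of uPAR on umbilical vein endothelial cells at 24 h post-treatment, with SRB-stained parallel cultures assessing cytotoxicity.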

[19] = target: human Thyroid Receptor alpha (THRa1), THRA (gene 7067) (UniProt P10827); test: ATG_THRa1_TRANS: Attagene TRANS-FACTORIAL HepG2 Assay for human Thyroid Receptor alpha (THRa1) (AID 2283014; active means hit-call score of the fitted dose curve at least 0.9, where 1 is the maximum)
Procedure, shortened: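 Measured here is mRNA from a GAL4-UAS reporter in transfected HepG2 cells carrying a Gal4-fused receptor, 24 h post-dose. DMSO served as negative control and baseline.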

[20] = read-out: Monocyte Chemoattractant Protein-1 (MCP1), CCL2 (gene 6347); test: BSK_4H_MCP1: BioMAP Diversity Plus: 4H Assay for Monocyte Chemoattractant Protein-1 (MCP1) Biomarker Activity (AID 2283018); settings: primary human endothelial cells (HUVEC); actives raise or lower the signal
Procedure, shortened: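 ELISA of MCP-1 (CCL2) 24 h after chemical dosing of HUVEC in the BioMAP 4H system. Gain or loss versus DMSO fitted; parallel SRB staining (560 nm) tracked overt cytotoxicity.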

human Vitamin D Receptor (VDR), VDR (gene 7421), sequence (P11473 whole entry, looked up): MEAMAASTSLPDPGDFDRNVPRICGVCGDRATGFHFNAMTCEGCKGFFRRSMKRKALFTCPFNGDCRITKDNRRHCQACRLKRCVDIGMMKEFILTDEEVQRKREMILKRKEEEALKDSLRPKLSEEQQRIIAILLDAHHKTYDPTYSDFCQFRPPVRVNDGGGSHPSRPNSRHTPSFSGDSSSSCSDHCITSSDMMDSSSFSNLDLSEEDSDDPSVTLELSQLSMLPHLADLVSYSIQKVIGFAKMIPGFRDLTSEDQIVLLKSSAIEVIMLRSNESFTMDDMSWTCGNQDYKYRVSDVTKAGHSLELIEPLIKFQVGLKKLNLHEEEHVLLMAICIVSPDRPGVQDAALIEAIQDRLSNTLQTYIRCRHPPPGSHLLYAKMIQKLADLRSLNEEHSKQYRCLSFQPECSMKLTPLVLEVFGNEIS
Retinoic acid receptor RXR-alpha (Homo sapiens), sequence (P19793 whole entry, looked up, the tested form may be a part): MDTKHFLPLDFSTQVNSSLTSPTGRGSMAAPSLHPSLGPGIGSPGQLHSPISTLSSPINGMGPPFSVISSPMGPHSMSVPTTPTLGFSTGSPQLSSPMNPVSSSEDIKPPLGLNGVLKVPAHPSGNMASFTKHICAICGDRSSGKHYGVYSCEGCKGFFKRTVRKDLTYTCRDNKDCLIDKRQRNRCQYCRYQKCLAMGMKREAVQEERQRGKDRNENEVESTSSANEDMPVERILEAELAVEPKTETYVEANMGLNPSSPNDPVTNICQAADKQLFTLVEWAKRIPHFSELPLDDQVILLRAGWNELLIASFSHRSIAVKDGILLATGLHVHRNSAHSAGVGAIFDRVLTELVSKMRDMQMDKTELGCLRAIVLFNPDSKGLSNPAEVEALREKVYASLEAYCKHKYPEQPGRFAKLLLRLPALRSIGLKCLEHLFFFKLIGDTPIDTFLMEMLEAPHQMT
human Thyroid Receptor alpha (THRa1), THRA (gene 7067), sequence (P10827 whole entry, looked up, the tested form may be a part): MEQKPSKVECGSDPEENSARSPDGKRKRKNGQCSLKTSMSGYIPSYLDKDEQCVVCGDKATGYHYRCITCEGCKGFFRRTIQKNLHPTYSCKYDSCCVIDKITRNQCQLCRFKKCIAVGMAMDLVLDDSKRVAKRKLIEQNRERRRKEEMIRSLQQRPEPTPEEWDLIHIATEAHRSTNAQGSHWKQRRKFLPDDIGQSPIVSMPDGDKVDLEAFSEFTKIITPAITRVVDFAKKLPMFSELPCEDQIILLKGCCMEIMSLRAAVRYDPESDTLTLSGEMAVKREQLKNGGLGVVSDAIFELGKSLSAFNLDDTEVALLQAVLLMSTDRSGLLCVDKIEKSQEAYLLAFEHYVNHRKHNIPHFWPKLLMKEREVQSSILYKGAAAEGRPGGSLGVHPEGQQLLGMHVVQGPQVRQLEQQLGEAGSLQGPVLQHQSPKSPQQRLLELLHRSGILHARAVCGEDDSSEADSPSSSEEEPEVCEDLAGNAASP
E-selectin (Homo sapiens), sequence (P16581 whole entry, looked up): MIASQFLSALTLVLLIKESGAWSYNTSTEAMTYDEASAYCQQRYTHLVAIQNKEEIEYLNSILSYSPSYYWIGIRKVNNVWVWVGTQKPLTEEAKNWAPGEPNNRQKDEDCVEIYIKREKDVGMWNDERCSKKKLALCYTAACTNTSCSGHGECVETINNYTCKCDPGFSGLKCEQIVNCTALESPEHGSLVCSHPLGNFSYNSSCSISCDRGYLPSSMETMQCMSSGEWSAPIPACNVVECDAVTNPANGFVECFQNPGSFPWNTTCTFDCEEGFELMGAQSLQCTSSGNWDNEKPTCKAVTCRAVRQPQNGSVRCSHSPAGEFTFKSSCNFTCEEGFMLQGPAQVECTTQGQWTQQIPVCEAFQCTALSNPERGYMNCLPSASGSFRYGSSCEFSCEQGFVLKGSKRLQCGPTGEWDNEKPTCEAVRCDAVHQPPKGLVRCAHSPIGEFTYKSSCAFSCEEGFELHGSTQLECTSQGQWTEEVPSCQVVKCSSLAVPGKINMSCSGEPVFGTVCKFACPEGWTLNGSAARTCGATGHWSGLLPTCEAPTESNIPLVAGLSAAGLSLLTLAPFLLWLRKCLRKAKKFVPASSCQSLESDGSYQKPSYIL
human Retinoid X Receptor beta (RXRb), RXRB (gene 6257), sequence (P28702 whole entry, looked up, the tested form may be a part): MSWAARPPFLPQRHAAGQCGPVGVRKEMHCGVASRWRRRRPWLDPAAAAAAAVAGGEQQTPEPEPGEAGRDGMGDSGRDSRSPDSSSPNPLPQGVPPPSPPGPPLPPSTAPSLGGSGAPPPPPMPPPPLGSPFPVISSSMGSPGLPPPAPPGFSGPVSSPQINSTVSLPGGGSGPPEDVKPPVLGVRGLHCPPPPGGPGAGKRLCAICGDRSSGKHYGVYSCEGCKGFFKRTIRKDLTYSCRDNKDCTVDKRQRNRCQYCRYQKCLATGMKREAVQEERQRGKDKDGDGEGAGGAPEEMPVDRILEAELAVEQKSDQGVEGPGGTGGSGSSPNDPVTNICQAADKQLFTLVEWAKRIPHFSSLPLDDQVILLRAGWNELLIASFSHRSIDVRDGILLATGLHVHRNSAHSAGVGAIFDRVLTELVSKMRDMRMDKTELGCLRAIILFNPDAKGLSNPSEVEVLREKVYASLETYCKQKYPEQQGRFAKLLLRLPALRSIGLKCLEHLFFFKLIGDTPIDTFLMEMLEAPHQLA
human RAR-related Orphan Receptor gamma (RORg), RORC (gene 6097), sequence (P51449 whole entry, looked up, the tested form may be a part): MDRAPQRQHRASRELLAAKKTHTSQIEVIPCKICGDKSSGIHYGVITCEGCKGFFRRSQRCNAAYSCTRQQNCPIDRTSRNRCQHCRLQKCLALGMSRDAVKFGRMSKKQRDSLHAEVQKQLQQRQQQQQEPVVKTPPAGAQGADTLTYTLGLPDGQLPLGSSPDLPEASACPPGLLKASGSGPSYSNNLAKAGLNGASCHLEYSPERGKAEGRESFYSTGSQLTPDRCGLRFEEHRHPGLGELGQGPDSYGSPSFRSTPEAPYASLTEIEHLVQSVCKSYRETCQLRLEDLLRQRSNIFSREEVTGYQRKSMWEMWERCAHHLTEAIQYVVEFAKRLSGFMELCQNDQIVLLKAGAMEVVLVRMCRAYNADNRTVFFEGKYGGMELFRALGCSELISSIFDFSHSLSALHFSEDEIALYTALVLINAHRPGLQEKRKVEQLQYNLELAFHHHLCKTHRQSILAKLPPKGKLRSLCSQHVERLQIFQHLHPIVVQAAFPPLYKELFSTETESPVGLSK

Compound: O=CCCCC=O
- outcome [1]: inactive
- outcome [2]: inactive
- outcome [3]: inactive
- AC50 [4]: 33.7 µM (active)
- AC50 [5]: 33.2 µM (active)
- outcome [6]: inactive
- AC50 [7]: 29.5 µM (active)
- outcome [8]: inactive
- outcome [9]: inactive
- outcome [10]: inactive
- AC50 [11]: 31.7 µM (active)
- outcome [12]: inactive
- outcome [13]: inactive
- AC50 [14]: 30.7 µM (active)
- outcome [15]: inactive
- outcome [16]: inactive
- outcome [17]: inactive
- outcome [18]: inactive

Compound: CN(C[C@@H](CC[N+]12CCC(C3CCCCC3)(CC1)CC2)c1ccc(Cl)c(Cl)c1)C(=O)c1cc(C(F)(F)F)cc(C(F)(F)F)c1
- outcome [1]: inactive
- outcome [2]: inactive
- outcome [3]: inactive
- outcome [19]: inactive
- AC50 [4]: 27.5 µM (active)
- AC50 [5]: 27.6 µM (active)
- AC50 [6]: 21.1 µM (active)
- AC50 [20]: 27.2 µM (active)
- AC50 [7]: 14.6 µM (active)
- AC50 [9]: 33.6 µM (active)
- outcome [10]: inactive
- AC50 [11]: 12.9 µM (active)
- AC50 [12]: 23.5 µM (active)
- AC50 [13]: 13.3 µM (active)
- AC50 [14]: 29.2 µM (active)
- AC50 [15]: 16.5 µM (active)
- AC50 [16]: 13 µM (active)
- outcome [17]: inactive
- AC50 [18]: 29.1 µM (active)

Compound: Cc1ncc(CO)c(CO)c1O
- outcome [1]: inactive
- outcome [2]: inactive
- outcome [3]: inactive
- outcome [4]: inactive
- outcome [5]: inactive
- outcome [6]: inactive
- outcome [20]: inactive
- outcome [7]: inactive
- outcome [8]: inactive
- outcome [9]: inactive
- outcome [10]: inactive
- outcome [11]: inactive
- outcome [12]: inactive
- outcome [13]: inactive
- outcome [14]: inactive
- outcome [15]: inactive
- outcome [16]: inactive
- outcome [18]: inactive

Compound: CCCCCCCCN(C)CCCCCCCC
- outcome [2]: inactive
- AC50 [3]: 43.5 µM (active)
- outcome [19]: inactive
- outcome [4]: inactive
- outcome [5]: inactive
- outcome [6]: inactive
- outcome [20]: inactive
- outcome [7]: inactive
- outcome [8]: inactive
- outcome [9]: inactive
- outcome [10]: inactive
- outcome [11]: inactive
- outcome [12]: inactive
- outcome [13]: inactive
- outcome [14]: inactive
- outcome [15]: inactive
- outcome [16]: inactive
- outcome [18]: inactive

Compound: Oc1ccccc1
- outcome [1]: inactive
- outcome [2]: inactive
- outcome [4]: inactive
- outcome [5]: inactive
- outcome [6]: inactive
- outcome [20]: inactive
- outcome [7]: inactive
- outcome [8]: inactive
- outcome [9]: inactive
- outcome [11]: inactive
- outcome [12]: inactive
- outcome [13]: inactive
- outcome [14]: inactive
- outcome [15]: inactive
- outcome [16]: inactive
- outcome [18]: inactive

Compound: CCCC(=O)OCCC(C)C
- outcome [1]: inactive
- outcome [19]: inactive
- outcome [4]: inactive
- outcome [5]: inactive
- outcome [6]: inactive
- outcome [7]: inactive
- outcome [8]: inactive
- outcome [9]: inactive
- outcome [10]: inactive
- outcome [11]: inactive
- outcome [12]: inactive
- outcome [13]: inactive
- outcome [14]: inactive
- outcome [15]: inactive
- outcome [16]: inactive
- outcome [18]: inactive

Compound: CCCCCCCCCCCO
- AC50 [1]: 159 µM (active)
- AC50 [2]: 179 µM (active)
- AC50 [3]: 47.8 µM (active)
- outcome [19]: inactive
- AC50 [4]: 32 µM (active)
- outcome [5]: inactive
- outcome [6]: inactive
- outcome [20]: inactive
- AC50 [7]: 31 µM (active)
- outcome [9]: inactive
- AC50 [10]: 159 µM (active)
- AC50 [11]: 31.3 µM (active)
- outcome [12]: inactive
- outcome [13]: inactive
- outcome [14]: inactive
- outcome [15]: inactive
- outcome [16]: inactive
- outcome [17]: inactive
- outcome [18]: inactive
